Records with an inconclusive call do not appear. The source made the active and inactive calls. Calls come from the whole dose curve; as a rule, active = well fitted activation curve with a large enough effect; inconclusive = small, poorly fitted or top-dose-only effect; inactive = no such curve, though single readings can be large or run the other way.
Molecular target: Rap guanine nucleotide exchange factor 4 (Homo sapiens) (UniProt Q8WZA2)
Experiment: Confirmatory qHTS for agonist of cAMP-regulated guanine nucleotide exchange factor 4 (EPAC2) (AID 1645884);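 note: nucleotide exchange releases bodipy-GDP from Rap1 and this lowers its fluorescence; nearly all actives have a fitted effect of over 65% in size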
Conditions: EPAC2 GEF activity, Rap1B-BODIPY-GDP fluorescence, percent relative to cAMP agonist control; series mostly up to 154 µM; activation: at the top concentration
% is set by controls: 0 for no effect and ±100 for the full control effect.

Rap guanine nucleotide exchange factor 4 (Homo sapiens), sequence (Q8WZA2 whole entry, looked up): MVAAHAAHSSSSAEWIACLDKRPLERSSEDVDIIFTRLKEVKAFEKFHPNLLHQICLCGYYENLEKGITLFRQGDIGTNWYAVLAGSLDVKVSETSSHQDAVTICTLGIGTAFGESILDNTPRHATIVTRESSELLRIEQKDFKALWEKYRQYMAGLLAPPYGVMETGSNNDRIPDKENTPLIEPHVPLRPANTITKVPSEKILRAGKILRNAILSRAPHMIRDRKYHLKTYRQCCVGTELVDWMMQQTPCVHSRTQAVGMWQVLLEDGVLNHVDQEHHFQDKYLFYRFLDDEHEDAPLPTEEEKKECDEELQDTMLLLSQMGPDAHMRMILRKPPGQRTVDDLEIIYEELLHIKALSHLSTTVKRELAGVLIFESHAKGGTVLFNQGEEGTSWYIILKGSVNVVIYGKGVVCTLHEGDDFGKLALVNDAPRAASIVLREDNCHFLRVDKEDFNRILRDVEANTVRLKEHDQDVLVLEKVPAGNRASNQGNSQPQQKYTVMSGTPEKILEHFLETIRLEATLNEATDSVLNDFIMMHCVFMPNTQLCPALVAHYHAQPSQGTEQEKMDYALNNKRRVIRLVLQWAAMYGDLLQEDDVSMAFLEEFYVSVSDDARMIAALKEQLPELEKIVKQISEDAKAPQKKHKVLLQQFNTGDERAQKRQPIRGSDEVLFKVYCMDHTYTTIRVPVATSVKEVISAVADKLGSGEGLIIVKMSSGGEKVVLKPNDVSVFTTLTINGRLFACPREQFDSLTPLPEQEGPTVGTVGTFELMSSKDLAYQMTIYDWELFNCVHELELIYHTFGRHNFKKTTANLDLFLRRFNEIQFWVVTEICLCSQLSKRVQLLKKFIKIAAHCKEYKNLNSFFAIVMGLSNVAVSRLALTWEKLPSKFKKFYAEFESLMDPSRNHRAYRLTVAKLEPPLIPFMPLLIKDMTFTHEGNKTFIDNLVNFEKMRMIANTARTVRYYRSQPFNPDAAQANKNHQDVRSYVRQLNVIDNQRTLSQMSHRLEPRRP

SMILES | activation
CCOc1nc2cccc(C(=O)OC(C)OC(=O)OC3CCCCC3)c2n1Cc1ccc(-c2ccccc2-c2nn[nH]n2)cc1 (stereo not drawn) | -9.92% (inactive)
CC(C)=CCCC1(C)C=Cc2c(O)c3c(c(CC=C(C)C)c2O1)OC12C(=CCCC1C(C)(C)O[C@@]2(C/C=C(\C)C(=O)O)C(=O)O)C3=O (stereo partly drawn) | -6.39% (inactive)
Cc1cc(C)cc(C(=O)N(C)[C@H](Cc2ccc(-c3ccccc3)cc2)C(=O)N[C@@H](Cc2c[nH]c3ccccc23)C(=O)O)c1 | -9.62% (inactive)

— PubChem BioAssay (NCATS)
